About 7,900 targets were measured; listed, in parts, are those with a hit and a random draw of the rest. About 0.6% of all pairs of compound and target were hits.
Columns and labels:
Assay in all cases: log2 fold change, soluble protein after heating vs DMSO (PISA); higher = thermal stabilisation; K562 cells, 10 uM, 30 min; active = over 0.2 and 3.5 SD of the protein, either way, in both replicates (recomputed)
[1] = compound: C1COCCN1CCN2C3=CC=CC=C3N=C2NC(=O)C4=CC(=CC=C4)[N+](=O)[O-] [IRAK-1-4 Inhibitor I]
Method in brief: (§1)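 Soluble protein was defined as the supernatant after 21,000xg for 90 min. It came from K562 cells at 2×10^6 cells/mL given 10 μM compound for 30 min, heated in aliquots for 3 min across 48°C-58°C, pooled, and extracted in PBS with 0.5% NP-40 at 4°C, and was quantified by TMTpro 16plex LC-MS/MS with equalised channel sums. Thermal stability against control samples, from duplicates, is reported as log2 fold change.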

[2] = compound: C=CC(=O)N1CCC[C@@H](n2nc(-c3ccc(Oc4ccccc4)cc3)c3c(N)ncnc32)C1 [ibrutinib]
Method in brief: as §1

[3] = compound: CC(=O)c1cnc2ccc(-c3cc(Cl)c(O)c(Cl)c3)nc2c1N[C@H]1CC[C@H](CN(C)C)CC1
Method in brief: as §1

[4] = compound: CC(C)(C)Cn1c(N)nc2ccc(-c3[nH]c(C(C)(C)C)nc3-c3ccc(F)cc3)nc21 [ralimetinib]
Method in brief: as §1

[5] = compound: CC(C)(O)CC(=O)NCCn1ccc2ncnc(Nc3ccc(Oc4cccc(C(F)(F)F)c4)c(Cl)c3)c21
Method in brief: as §1

[6] = compound: CC(C)C1=C2N=C(C=C(N2N=C1)NCC3=CC=CC=C3)NCCCCCCN
Method in brief: as §1

[7] = compound: CC(C)C[C@@H](C=O)NC(=O)[C@H](CC(C)C)NC(=O)[C@H](CC(C)C)NC(=O)OCc1ccccc1
Method in brief: as §1

[8] = compound: CC(C)N(C[C@H]1O[C@@H](n2cnc3c(N)ncnc32)[C@H](O)[C@@H]1O)[C@H]1C[C@@H](CCc2nc3cc(C(C)(C)C)ccc3[nH]2)C1 [pinometostat]
Method in brief: as §1

[9] = compound: CC1=C(C(CC(=O)N1)C2=CC=C(C=C2)C(F)(F)F)C(=O)NC3=C(C=C4C(=C3)C=NN4)F
Method in brief: as §1

[10] = compound: CC1=C(C2=C(C=C1)C(=O)C3=CC=CC=C3N2CCCN)C
Method in brief: as §1

Measured: log2 fold change

NDUFA7 (UniProt O95182)
inactive: [1] 0.169 | [2] 0.024 | [3] -0.014 | [4] -0.017 | [5] -0.192 | [6] -0.063 | [7] 0.158 | [8] 0.074 | [9] 0.038 | [10] 0.033

OVCA2 (UniProt Q8WZ82)
inactive: [1] -0.087 | [2] 0.023 | [3] -0.019 | [4] -0.1 | [7] 0.095 | [8] 0.021 | [9] 0.044

OSBP (UniProt P22059)
Chain of UniProt P22059 (P22059 whole entry, looked up): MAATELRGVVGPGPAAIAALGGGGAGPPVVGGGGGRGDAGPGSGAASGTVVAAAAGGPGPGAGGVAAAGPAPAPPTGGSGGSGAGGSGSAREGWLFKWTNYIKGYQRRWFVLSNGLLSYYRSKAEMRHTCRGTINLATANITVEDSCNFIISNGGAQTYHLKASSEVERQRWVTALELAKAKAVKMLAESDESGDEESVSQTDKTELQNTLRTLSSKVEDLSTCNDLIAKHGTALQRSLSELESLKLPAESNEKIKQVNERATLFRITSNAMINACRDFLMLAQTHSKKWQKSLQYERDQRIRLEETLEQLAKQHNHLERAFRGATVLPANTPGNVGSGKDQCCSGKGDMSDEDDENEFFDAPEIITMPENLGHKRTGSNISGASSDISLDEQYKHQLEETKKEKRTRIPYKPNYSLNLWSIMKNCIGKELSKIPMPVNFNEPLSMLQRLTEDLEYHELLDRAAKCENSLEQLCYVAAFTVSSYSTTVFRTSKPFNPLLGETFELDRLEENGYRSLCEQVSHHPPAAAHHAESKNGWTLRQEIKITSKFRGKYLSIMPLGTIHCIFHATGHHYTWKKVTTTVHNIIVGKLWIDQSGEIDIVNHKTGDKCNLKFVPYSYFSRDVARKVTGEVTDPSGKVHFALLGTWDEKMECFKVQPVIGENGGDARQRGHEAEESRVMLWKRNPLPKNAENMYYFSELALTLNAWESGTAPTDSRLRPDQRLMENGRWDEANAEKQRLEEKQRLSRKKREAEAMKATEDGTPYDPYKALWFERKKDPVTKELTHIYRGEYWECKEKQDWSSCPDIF
inactive: [1] 0 | [2] -0.067 | [3] -0.029 | [4] -0.009 | [5] -0.076 | [6] 0.091 | [7] 0.017 | [8] -0.002 | [9] -0.052 | [10] 0.024

NCOA7 (UniProt Q8NI08)
inactive: [1] 0.017 | [2] -0.056 | [3] -0.075 | [4] 0.052 | [5] -0.005 | [6] -0.088 | [7] 0.072 | [8] 0.019 | [9] -0.033 | [10] -0.009

OGFOD2 (UniProt Q6N063)
Chain of UniProt Q6N063 (Q6N063 whole entry, looked up): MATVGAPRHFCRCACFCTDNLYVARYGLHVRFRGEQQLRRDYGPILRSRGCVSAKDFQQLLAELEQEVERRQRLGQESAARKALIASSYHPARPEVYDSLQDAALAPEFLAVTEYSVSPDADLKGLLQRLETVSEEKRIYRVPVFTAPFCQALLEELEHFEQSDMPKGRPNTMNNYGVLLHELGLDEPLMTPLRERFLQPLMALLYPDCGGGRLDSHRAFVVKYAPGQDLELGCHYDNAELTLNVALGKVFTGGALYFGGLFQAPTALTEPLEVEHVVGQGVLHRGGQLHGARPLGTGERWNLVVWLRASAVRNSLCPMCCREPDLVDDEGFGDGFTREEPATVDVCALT
inactive: [1] 0.016 | [2] -0.023 | [3] -0.102 | [4] 0.011 | [5] -0.031 | [6] -0.079 | [7] 0.002 | [8] 0.025 | [9] -0.001 | [10] -0.073

MRFAP1 (UniProt Q9Y605)
inactive: [1] 0.218 | [2] -0.017 | [3] 0.206 | [4] -0.022 | [6] -0.056 | [7] 0.437 | [8] -0.016 | [9] 0.28 | [10] -0.339

MORC2 (UniProt Q9Y6X9)
inactive: [1] -0.292 | [2] 0.042 | [3] -0.201 | [5] -0.074 | [6] -0.084 | [8] 0.038

OGFOD1 (UniProt Q8N543)
inactive: [1] 0.07 | [2] -0.036 | [3] 0.009 | [4] -0.05 | [5] -0.023 | [6] -0.018 | [7] 0.035 | [8] -0.011 | [9] -0.028 | [10] 0.036

NR2C2AP isoform 2 (UniProt Q86WQ0)
inactive: [1] -0.126 | [2] -0.003 | [3] -0.062 | [4] -0.056 | [5] 0.012 | [6] 0.01 | [7] -0.026 | [8] -0.073 | [9] 0.057 | [10] 0.063

NASP (UniProt P49321)
inactive: [1] 0.01 | [2] -0.044 | [3] 0.033 | [4] 0.019 | [5] -0.004 | [6] -0.05 | [7] -0.009 | [8] -0.048 | [9] -0.021 | [10] -0.09

MTFR1L (UniProt Q9H019)
Chain of UniProt Q9H019 (Q9H019 whole entry, looked up): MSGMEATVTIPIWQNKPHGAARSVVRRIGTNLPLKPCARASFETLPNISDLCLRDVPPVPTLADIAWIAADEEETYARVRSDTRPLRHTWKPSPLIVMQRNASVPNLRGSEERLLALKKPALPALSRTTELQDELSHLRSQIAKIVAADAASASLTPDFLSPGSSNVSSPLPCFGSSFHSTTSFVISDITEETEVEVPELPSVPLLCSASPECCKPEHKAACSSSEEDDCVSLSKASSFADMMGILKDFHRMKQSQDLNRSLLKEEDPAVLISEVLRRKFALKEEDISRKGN
inactive: [1] 0.04 | [2] 0.048 | [3] -0.052 | [4] -0.005 | [5] 0.014 | [6] -0.412 | [7] 0.047 | [8] 0.003 | [9] 0.041 | [10] -0.05

PACS1 (UniProt Q6VY07)
active: [3] -0.297
inactive: [1] -0.002 | [2] -0.016 | [4] -0.024 | [5] -0.014 | [6] -0.011 | [7] 0 | [8] -0.029 | [9] -0.098 | [10] -0.007

NA isoform 3 (UniProt Q4G0T1)
Chain of UniProt Q4G0T1 (Q4G0T1 whole entry, looked up): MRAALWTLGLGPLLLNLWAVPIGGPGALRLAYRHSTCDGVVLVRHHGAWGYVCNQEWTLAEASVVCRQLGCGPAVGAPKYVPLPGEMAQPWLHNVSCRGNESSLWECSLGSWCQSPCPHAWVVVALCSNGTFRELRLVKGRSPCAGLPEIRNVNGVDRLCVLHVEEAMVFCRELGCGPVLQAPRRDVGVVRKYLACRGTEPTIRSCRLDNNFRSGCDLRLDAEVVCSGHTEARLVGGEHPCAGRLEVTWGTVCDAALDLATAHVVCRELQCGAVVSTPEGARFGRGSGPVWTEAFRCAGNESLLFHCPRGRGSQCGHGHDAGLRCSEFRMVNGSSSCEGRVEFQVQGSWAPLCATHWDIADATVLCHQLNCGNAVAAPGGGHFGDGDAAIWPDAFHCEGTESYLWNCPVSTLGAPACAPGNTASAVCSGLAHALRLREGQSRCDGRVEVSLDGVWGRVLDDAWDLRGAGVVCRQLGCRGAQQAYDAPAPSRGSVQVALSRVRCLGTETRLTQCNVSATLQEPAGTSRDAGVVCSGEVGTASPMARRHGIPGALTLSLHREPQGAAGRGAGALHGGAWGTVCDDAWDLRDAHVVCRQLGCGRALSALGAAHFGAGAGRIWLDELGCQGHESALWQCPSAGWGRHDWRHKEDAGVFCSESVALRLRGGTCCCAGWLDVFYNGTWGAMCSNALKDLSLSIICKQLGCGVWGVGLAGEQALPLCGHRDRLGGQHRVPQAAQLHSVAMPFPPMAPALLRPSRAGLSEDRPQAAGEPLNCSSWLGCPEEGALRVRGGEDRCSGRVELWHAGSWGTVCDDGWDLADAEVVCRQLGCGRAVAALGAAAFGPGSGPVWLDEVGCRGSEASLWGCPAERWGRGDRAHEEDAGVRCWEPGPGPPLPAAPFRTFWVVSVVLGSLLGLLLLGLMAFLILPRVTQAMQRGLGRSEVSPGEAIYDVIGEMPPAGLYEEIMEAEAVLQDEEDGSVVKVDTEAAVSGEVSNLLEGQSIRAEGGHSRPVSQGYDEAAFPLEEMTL
inactive: [1] 0.007 | [2] -0.1 | [3] -0.146 | [4] -0.118 | [6] -0.022 | [7] 0.155 | [8] -0.043 | [9] 0.079 | [10] -0.109

MON1A (UniProt Q86VX9)
inactive: [1] -0.005 | [2] 0.231 | [4] -0.213 | [5] -0.012 | [6] -0.151 | [7] 0.032 | [8] 0.002 | [9] 0.049 | [10] 0.129

MPHOSPH8 isoform 2 (UniProt Q99549)
active: [10] -0.84
inactive: [1] -0.149 | [3] 0.026 | [4] 0.271 | [5] -0.06 | [7] 0.035 | [8] -0.027

NEU3 isoform 2 (UniProt Q9UQ49)
active: [6] -0.984

ORC3 (UniProt Q9UBD5)
inactive: [3] -0.031

NA (UniProt B2RBV5)
inactive: [2] 0.069 | [5] -0.037 | [9] -0.314

NUDT6 (UniProt P53370)
inactive: [1] -0.143 | [4] 0.183 | [5] -0.106 | [6] -0.033 | [7] 0.035 | [8] 0.071 | [9] -0.161 | [10] 0.283

P4HA2 (UniProt O15460)
inactive: [1] -0.072 | [2] 0.168 | [4] 0.038 | [5] 0.045 | [6] -0.017 | [7] 0.062 | [8] 0.06 | [9] 0.039 | [10] 0

MXRA7 isoform 3 (UniProt P84157)
inactive: [4] -0.031 | [7] 0.151

MLST8 (UniProt Q9BVC4)
inactive: [1] 0.002 | [2] -0.048 | [3] 0.099 | [5] -0.049 | [6] -0.136 | [8] -0.093 | [9] 0.02 | [10] 0.037

MOB3B (UniProt Q86TA1)
inactive: [1] -0.26 | [2] -0.001 | [3] -0.026 | [6] -0.169 | [8] -0.056 | [9] -0.116 | [10] 0.024

MITF (UniProt O75030)
active: [6] -0.581
inactive: [1] 0.166 | [3] -0.212 | [8] 0.074 | [9] 0.158

NCOA5 (UniProt Q9HCD5)
Chain of UniProt Q9HCD5 (Q9HCD5 whole entry, looked up): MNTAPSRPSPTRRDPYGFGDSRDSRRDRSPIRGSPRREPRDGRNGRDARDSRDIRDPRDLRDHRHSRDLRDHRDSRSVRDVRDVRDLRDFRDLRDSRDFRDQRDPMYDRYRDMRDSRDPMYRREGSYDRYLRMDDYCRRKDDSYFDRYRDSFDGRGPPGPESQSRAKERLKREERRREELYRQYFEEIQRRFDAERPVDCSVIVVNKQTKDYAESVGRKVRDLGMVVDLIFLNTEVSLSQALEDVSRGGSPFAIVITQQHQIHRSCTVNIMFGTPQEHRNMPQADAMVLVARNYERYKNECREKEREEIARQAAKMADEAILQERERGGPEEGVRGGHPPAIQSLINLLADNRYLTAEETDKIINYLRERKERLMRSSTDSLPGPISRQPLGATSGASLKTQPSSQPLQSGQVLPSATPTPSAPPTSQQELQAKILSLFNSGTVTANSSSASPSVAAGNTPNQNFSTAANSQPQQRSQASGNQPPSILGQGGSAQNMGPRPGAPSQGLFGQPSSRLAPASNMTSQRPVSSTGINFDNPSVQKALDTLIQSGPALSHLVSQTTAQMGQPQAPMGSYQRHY
inactive: [1] -0.136 | [4] -0.012 | [6] -0.194 | [7] 0.055 | [8] 0.048 | [9] 0.082

NEK3 (UniProt P51956)
inactive: [1] 0.104 | [3] -0.184 | [4] -0.168 | [5] -0.015 | [6] 0.127 | [7] 0.098 | [8] -0.015 | [9] -0.028 | [10] 0.018

MLH1 (UniProt P40692)
inactive: [2] -0.018 | [3] -0.112 | [5] -0.347 | [10] 0.008

NIPSNAP2 (UniProt C9J7B1)
inactive: [2] 0.052 | [3] -0.389

MTHFD1, A0A384N5Y3
inactive: [2] 0.002 | [3] -0.085 | [4] 0 | [5] -0.034 | [7] -0.008 | [9] -0.024 | [10] 0.049

NDUFB1 (UniProt O75438)
inactive: [1] 0.034 | [2] 0.024 | [3] 0.06 | [5] -0.043 | [6] -0.052 | [8] 0.065 | [9] 0.059 | [10] 0.158

NIPSNAP3B (UniProt Q9BS92)
inactive: [1] 0.048 | [2] 0.082 | [3] 0.026 | [6] 0.045 | [8] 0.056 | [9] 0.07 | [10] 0.049

NPC1L1 (UniProt Q9UHC9)
inactive: [1] 0.014 | [2] 0.047 | [3] -0.008 | [8] -0.136 | [9] -0.614 | [10] 0.085

OSBPL3 (UniProt Q9H4L5)
inactive: [1] -0.083 | [3] -0.277 | [4] 0.309 | [5] 0.252 | [6] 0.506 | [7] 0.206 | [8] 0.204 | [9] -0.165 | [10] -0.069

OXR1 isoform 2 (UniProt Q8N573)
Chain of UniProt Q8N573 (Q8N573 whole entry, looked up): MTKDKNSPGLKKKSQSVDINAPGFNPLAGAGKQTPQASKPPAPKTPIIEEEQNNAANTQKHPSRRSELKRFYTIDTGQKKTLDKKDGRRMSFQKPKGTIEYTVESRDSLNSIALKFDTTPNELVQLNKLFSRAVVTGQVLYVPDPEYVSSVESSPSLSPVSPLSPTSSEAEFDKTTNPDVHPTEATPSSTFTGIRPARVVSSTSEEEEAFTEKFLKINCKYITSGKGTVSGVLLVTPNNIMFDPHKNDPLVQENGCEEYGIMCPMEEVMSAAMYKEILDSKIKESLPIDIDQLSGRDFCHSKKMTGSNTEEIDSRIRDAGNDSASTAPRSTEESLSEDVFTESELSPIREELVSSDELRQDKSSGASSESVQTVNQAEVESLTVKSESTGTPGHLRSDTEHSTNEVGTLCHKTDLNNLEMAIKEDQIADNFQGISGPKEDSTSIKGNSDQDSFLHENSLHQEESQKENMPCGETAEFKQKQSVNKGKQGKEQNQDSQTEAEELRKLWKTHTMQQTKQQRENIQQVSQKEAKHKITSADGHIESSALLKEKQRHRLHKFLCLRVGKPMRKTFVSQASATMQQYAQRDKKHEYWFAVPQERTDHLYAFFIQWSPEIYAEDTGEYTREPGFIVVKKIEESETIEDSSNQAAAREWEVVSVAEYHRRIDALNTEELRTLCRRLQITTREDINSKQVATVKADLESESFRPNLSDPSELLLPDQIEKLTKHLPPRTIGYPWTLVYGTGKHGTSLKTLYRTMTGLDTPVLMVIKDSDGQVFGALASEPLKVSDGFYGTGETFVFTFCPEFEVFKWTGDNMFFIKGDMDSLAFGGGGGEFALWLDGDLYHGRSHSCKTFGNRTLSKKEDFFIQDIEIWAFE
inactive: [1] -0.044 | [3] -0.123 | [4] -0.088 | [5] -0.118 | [7] 0.119 | [8] 0.066 | [9] -0.028 | [10] 0.031

MYH16 (UniProt Q9H6N6)
Chain of UniProt Q9H6N6 (Q9H6N6 whole entry, looked up): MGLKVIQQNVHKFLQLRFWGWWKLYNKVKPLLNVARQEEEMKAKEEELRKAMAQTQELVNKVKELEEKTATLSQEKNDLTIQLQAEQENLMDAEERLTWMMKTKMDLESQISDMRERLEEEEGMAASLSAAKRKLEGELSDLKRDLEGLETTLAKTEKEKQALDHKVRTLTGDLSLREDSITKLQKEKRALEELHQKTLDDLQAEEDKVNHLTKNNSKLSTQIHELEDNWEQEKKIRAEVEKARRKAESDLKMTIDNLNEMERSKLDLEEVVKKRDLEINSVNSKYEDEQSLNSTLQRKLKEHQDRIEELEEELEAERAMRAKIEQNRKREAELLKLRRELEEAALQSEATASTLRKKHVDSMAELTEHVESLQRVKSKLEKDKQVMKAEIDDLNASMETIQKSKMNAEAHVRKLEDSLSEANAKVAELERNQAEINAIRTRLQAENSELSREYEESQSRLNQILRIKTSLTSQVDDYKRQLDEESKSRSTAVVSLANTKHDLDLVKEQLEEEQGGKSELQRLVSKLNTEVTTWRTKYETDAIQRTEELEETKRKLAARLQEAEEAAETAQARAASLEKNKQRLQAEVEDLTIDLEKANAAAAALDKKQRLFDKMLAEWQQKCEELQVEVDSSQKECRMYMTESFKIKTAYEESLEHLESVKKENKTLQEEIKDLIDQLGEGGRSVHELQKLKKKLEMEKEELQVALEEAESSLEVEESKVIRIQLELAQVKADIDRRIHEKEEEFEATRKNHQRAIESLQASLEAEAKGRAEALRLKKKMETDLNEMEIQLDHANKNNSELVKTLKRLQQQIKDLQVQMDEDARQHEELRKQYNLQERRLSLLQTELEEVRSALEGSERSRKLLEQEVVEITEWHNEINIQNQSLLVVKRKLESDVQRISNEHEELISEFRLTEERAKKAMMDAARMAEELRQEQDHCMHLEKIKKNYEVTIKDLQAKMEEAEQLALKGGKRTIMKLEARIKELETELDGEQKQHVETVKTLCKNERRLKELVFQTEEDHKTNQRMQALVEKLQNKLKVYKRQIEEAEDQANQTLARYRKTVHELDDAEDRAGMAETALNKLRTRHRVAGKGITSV
inactive: [1] -0.177 | [2] -0.02 | [3] 0.045 | [6] 0.026 | [8] -0.019 | [9] -0.024
active: [10] 0.805

NKTR (UniProt P30414)
inactive: [2] -0.191 | [6] 0.084
